# Reference: the supplement of paper PMC10338343
# ± gives the standard deviation.
# System: MILI (PIWIL2) piRISC loaded with L1MC piRNA (26 nt)
# Test: pre-steady-state target cleavage rate (min^-1); guide: L1MC piRNA 5'p-UAACUAAAUACUAUGCAAGCUGUAGG; MIWI and MILI are mouse PIWI proteins and EfPiwi is from a freshwater sponge; tags in brackets are library labels; higher = faster piRNA-guided slicing of the target
# Details: auxiliary factor: 500 nM mouse GTSF1
# Procedure, shortened: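 The pre-steady-state cleavage rate was obtained by Cleave-'n-Seq with a burst-and-steady-state fit. A transcribed, DNA-blocked target RNA library (0.1 nM) was mixed with 1 nM active affinity-purified piRISC carrying one synthetic guide, with or without 500 nM GTSF1 partner protein, in HEPES–potassium acetate buffer at 33 °C for 0–8 or 0–960 min. Uncleaved targets were sequenced and normalised to depth and to weakly complementary targets, with three trials pooled and k3 capped at 0.0001 min^-1.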
row,Sequence,pre-steady-state target cleavage rate
1,UCCUGGAUCAGCUUGGAUAGAAUUUAGUUA,0.0242 ± 0.0065
2,UCCUGGAUGUCCUUGCAUAGUUUUUAGUAA,0.013 ± 0.0043
3,UCCUGGUACAGCUAGCAUAGAAUUUAGUUA,0.313 ± 0.084
4,UCCUGCUACAGCUUGCAUAUAUUUAGUUA,0.046 ± 0.011
5,UCCUGGAUGUCGUUGCAUAGUAUUUAAUUA,0.0359 ± 0.013
6,UCCUGGAUGAGCUUGCAUAGUAUUAGUUA,0.0846 ± 0.015
7,UCCUGGAUGUGCUUGCAUAGUAUUUAGUGA,0.11 ± 0.017
8,UCCUGGAUGUCGAUGCAUAGUAAUAAGUUA,0.00446 ± 0.0033
9,UCCUGGAACAGCUUGCAAUCUAUUUAGUUA,0.0258 ± 0.0054
10,UCCUGGAUGUGCUUGCAUAGUAUUUUGAUA,0.0122 ± 0.0054
11,UCCUGGAUGAGGUUGCAUACUAUUUAGUUA,0.0167 ± 0.006
12,UCCUGCUACAGCUUCGUUAGUAUUUAGUAA,0.154 ± 0.033
13,UCCUGGAUGUCGAACCUAUAGUAUUUAGUUA,0.00362 ± 0.0029
14,UCCUGCUACAGCUUGCAAUCUAUUUAGUAA,0.0639 ± 0.022
15,UCCUGGAUGUCCUUGCCAUAGUAUUUAGUUA,0.00783 ± 0.0048
16,UCCUGGAUCAGCUACGAUAGUAUUUAGUAA,0.0254 ± 0.0088
17,UCCUGGAACAGCUUGGAUAGAAUUUAGUUA,0.0521 ± 0.013
18,UCCUGGAACAGCUUGCAUAGUUUUUACAAA,0.00599 ± 0.0038
19,UCCUGGAUCAGCUUGCAUAGUAUUUACUAA,0.0285 ± 0.011
20,UCCUGCUAGUCCUUGCAUAGUAUUUACAAA,0.0056 ± 0.004
21,UCCUGCUACAGCUUGCAUGAGUAUUUAGUUA,0.0058 ± 0.0041
22,UCCUGGAACAGCUUGCAUACUAUUUAGAAA,0.0271 ± 0.011
23,UCCUGGUUCAGCUUGCAUAGUAUUUUCAAA,0.0427 ± 0.016
24,UCCUGCUACAGGAUGCAUAGUAUUUUCAAA,0.0053 ± 0.0038
